A selection: hits, their analogues and other compounds. The true share with any hit is near 12%.
Cycloheximide cs: counter-screen for Shiga toxin inhibitors: cycloheximide protein synthesis inhibition; cell reporter, cycloheximide protein synthesis inhibition counterscreen; AID 2314; actives 12% (n = 300,000); max response, %; in the data active = max response mostly above about 13%, no sharp cut-off; inactive = mostly below about 14%; also: read at 38.3 µM for the half of the compounds with a filed dose; 0% is about no effect
Sm TGR block: inhibitors of Schistosoma mansoni thioredoxin glutathione reductase. Q962Y6. actives 3% (n = 360,000). Potency, µM (highest dose often 114 µM), inactives show at the top dose activity change, negative = inhibition, actives largely listed as inhibitors. purified TGR, DTNB reduction, TNB absorbance 405 nm. AID 485364; active = well fitted inhibition curve with a large enough effect; inconclusive = small, poorly fitted or top-dose-only effect; inactive = no such curve, though single readings can be large or run the other way; also: potency is read from the fitted curve at half-maximal effect; % is scaled to controls: 0 for no effect and ±100 for the full control effect; nearly all actives have a fitted effect of over 60% in size
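Kinetic colorimetric format: TGR-catalysed, NADPH-driven DTNB reduction monitored via TNB absorbance. Enzyme dispensed at 20 nM; compound exposure 15 min at room temperature before reaction start.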
FMDV antiviral: antivirals against foot and mouth disease virus; actives 1.2% (n = 410,000); FMDV antiviral cell-based qHTS; Potency, µM (top dose mostly 57.9 µM), for the others: at the top dose activity change, negative = inhibition, hits mostly inhibitors; AID 1159524; calls by dose curve; tested in HEK293T cells; also: read-out not given here; potency is read from the fitted curve at half-maximal effect; % is scaled to controls: 0 for no effect and ±100 for the full control effect; nearly all actives have a fitted effect of over 45% in size
Shiga inhibitor: blocks Shiga toxin action in Vero cells; AID 2315; actives 9.2% (n = 290,000); inhibition, % at 38.7 µM; Vero cells, Shiga toxin protein synthesis inhibition reporter; in the data active = inhibition mostly above about 28%, no sharp cut-off; inactive = mostly below about 43%; also: 0% is about no effect
The depositor's hits bear a star; u = inconclusive; x = no result given; + = active, no number; ! = repeats disagree.

SMILES	Cycloheximide cs	Sm TGR block	FMDV antiviral	Shiga inhibitor
O=C(N/N=C/c1cccs1)C(=O)Nc1cccc(Cl)c1	20*	4%	72%	55*
COc1ccc(-n2c(SCC(=O)NCc3ccccc3)nc3c([nH]c4ccccc43)c2=O)cc1	x	10%	u	x
COc1cccc(N2CC(NC(=O)c3ccc(S(=O)(=O)N4CCOCC4)cc3)CC2=O)c1 (stereo not given)	x	-4%	-15%	x
O=C(NCCC(=O)N(Cc1ccco1)Cc1cccs1)c1ccccc1Cl	x	45µM*	-12%	x
CCCc1ccc2oc(C(=O)NCCCN3CCOCC3)c(C)c2c1	50*	-23%	17%	67*
Cc1ccc(-n2c(C)nc3ccccc3c2=O)c(C)c1	-1	11%	-5%	-4
CCOCCCNC(=O)CN1C(=O)c2c(c3ccccc3n2C)C1c1ccc(OC)cc1 (stereo not given)	x	0%	-15%	x
O=C(NNC(=O)c1cccs1)c1ccc(F)cc1	22*	-13%	43%	50*
Cc1ccc(C(=O)Nc2ccc3c(c2)OCO3)o1	31*	-10%	40%	68*
Cc1nc(Nc2cccc(F)c2)c2oc3ccccc3c2n1	28*	3%	-7%	97*
CCOc1cc(/C=N/Nc2nc(-c3cccc(S(=O)(=O)N4CCCC4)c3)cs2)ccc1O	-2	3%	u	9
COc1cccc(C=NNc2nc3ccccc3s2)c1OC	x	x	0%	x
Cc1ccc(OC(=O)c2ccccc2)cc1C	x	x	45%	x
CCC(C)NC(=O)/C(=C/c1ccco1)c1ccccc1 (stereo not given)	2	10µM*	-18%	-9
Cc1ccc(NC(=O)c2ccn(C)n2)c(Br)c1	81*	1%	3%	163*
COC(=O)c1cc(CNC(=O)c2ccccc2)cc(NC(=O)c2ccccc2OC)c1	x	x	6%	x
Cc1nnc(N2C(=O)c3cccc4c([N+](=O)[O-])ccc(c34)C2=O)s1	1	4.5µM*	-24%	41
CCOc1ccc(C2CC(=O)c3c([nH]c(C(=O)OCC4CCCCC4)c3C)C2)cc1 (stereo not given)	x	-1%	-2%	x
COc1cc2[nH]c3c(N4CCN(c5ccccn5)CC4)ncnc3c2cc1OC	-4	-29%	18µM*	-8
CC(C)(C)c1ccc(-c2noc(-c3ccno3)n2)cc1	51*	20%	27%	82*
O=c1c(-c2nc3ccccc3s2)cccn1Cc1ccccc1	51*	14%	24%	102*
O=C(O)c1ccc(-c2nnc(-c3cccc(Br)c3)o2)cc1	20*	-15%	38%	35*
Cn1ncc(Cl)c(Oc2ccccc2)c1=O	11	-22%	7%	-11
O=C(CSc1nnc2ccccn12)c1ccc(Cl)cc1	45*	-16%	68%	124*
CCCCOc1ccc(C(=O)N2CCCC2)cc1	36*	-36%	24%	103*
SMILES	Cycloheximide cs	Sm TGR block	FMDV antiviral	Shiga inhibitor
CCn1c(SCC(=O)c2ccc(F)cc2)nnc1-c1ccoc1C	30*	40µM*	21%	40
CSC1=N/C(=C\c2ccc(F)cc2)C(=O)S1	8	7%	-16%	-17
COc1cccc(C(=O)/C=C/Nc2ccc(S(=O)(=O)Nc3cnc4ccccc4n3)cc2)c1	69*	-18%	55%	98*
Cc1ccc(N(C(=O)c2csnn2)C(C(=O)NC(C)(C)C)c2ccncc2)cc1 (stereo not given)	9	-23%	x	-15
COc1ccc(C2c3c(n(C)c4ccccc34)C(=O)N2CC(=O)Nc2cccc(Cl)c2)cc1 (stereo not given)	x	-4%	-13%	x
COc1cc(/C=N/Nc2cccc(C)c2)ccc1OC(=O)c1ccco1	39*	-17%	70%	20
c1ccc(CSC2=NNC(c3ccccn3)S2)cc1 (stereo not given)	33*	-7%	-9%	32
Cc1ccccc1C1(CC(=O)N2CCCCC2C)CC(=O)N(Cc2cccnc2)C1=O (stereo not given)	x	x	6%	x
Cc1cc(C)c(NC(=O)c2sc3nc(C)[nH]c(=O)c3c2C)c(C)c1	-2	14%	x	-9
CCCn1c(NC(=O)c2ccccc2)nc2ccccc21	17	-17%	23%	32
NC(=O)C1=C[C@H](C2CCCCC2)C[C@H](OCc2ccc(CO)cc2)O1	50*	-3%	20%	63*
COC(=O)CN(c1ccccc1)S(=O)(=O)c1ccccc1	1	7%	x	19
CCN1C(=O)c2ccccc2S(=O)(=O)c2ccc(C(=O)NCc3ccccc3OC)cc21	x	1%	-19%	x
Cc1ccc(-c2nc(C)c(CCNC(=O)C(=O)Nc3cc(C)ccc3C)s2)cc1	x	-1%	-8%	x
CCC(C)n1c(=O)c2sccc2n2c(CCCC(=O)Nc3ccc(F)cc3)nnc12 (stereo not given)	x	1%	-1%	x
Cc1cc(N2CCOCC2)ccc1/C=C1\SC(=O)N(C(C)C)C1=O	39*	0%	16%	74
COC1(C(F)(F)F)NC(=O)N(c2ccc(F)cc2)C1=O (stereo not given)	x	0%	-12%	x
Nc1ccccc1C(=O)CC(N)C(=O)O (stereo not given)	x	x	23%	x
O=C(CCS(=O)(=O)c1cccc2nonc12)Nc1c(F)cccc1F	x	11µM*	3%	x
Cc1cccc(C)c1NC(=S)N/N=C1\CC2CC=CC12 (stereo not given)	-1	-31%	u	21
O=C(Nc1ccc(F)cc1)Nc1cnccn1	13*	u	3%	17
O=C(c1ccccc1Cl)N1CCc2ccccc2C1	9	-35%	0%	17
O=S(=O)(Nc1nc2ccccc2nc1NCc1ccco1)c1ccccc1	-1	-30%	0%	-12
CCCCNC(=O)C1CC(c2cccc([N+](=O)[O-])c2)=NO1 (stereo not given)	25*	2%	45%	83*
Cc1ccc(S(=O)(=O)CNC(=S)c2ccc3ccccc3c2)cc1	14	3.2µM*	-10%	12
SMILES	Cycloheximide cs	Sm TGR block	FMDV antiviral	Shiga inhibitor
Cc1cc(C)cc(NC(=O)Cc2c(C(=O)O)c(C)cn2C)c1	x	-2%	-7%	x
Cc1oc(-c2ccc(Cl)cc2)nc1CS(=O)CC(=O)NCc1cccs1 (stereo not given)	-7	u	-13%	-10
CCCCSc1nsc(NC(C)=O)n1	43*	2%	19%	171*
CC(=O)Nc1ccc(/C=N/NC(=O)c2cc3ccccc3nc2C)cc1	7	4%	-6%	26
c1ccc(-c2ncc(-c3ccn[nH]3)s2)cc1	46*	58%	-24%	93*
NC(=S)N/N=C/c1ccc2ccccc2c1	27*	-14%	6%	-8
CC(C)N1CSC(=S)N(Cc2ccccc2)C1	16	28µM*	u	29
COc1cc(-c2cnc3c(NC=O)cc(-c4cccc(C(F)(F)F)c4)cn23)cc(OC)c1OC	x	x	20µM*	x
CCOC(=O)C1=C(CN2CCC(C(=O)OCC)CC2)NC(=O)NC1c1ccc(Cl)cc1 (stereo not given)	x	-15%	-30%	x
Nn1c(COc2cccc(Cl)c2)nc2ccccc2c1=O	38*	4%	3%	75*
O=C(Nc1ccc(Cl)cc1)Nc1ccccc1CC[N+](=O)[O-]	24	-5%	28%	41*
CS(=O)(=O)Nc1ccc(C(=O)NCCc2ccccc2)cc1	31*	4%	73%	69*
Cc1ccc(NC(=O)/C(C#N)=N/Nc2ccc(C(=O)O)cc2)c(C)c1	8	7%	-2%	3
CCc1nc(SCc2ccc(F)cc2)n[nH]1	31*	x	6%	88*
O=C(NC(C(=O)c1ccccc1)N1CCCCCC1)c1ccco1 (stereo not given)	-4	-2%	13%	-9

Source: PubChem BioAssay (National Center for Advancing Translational Sciences (NCATS))
